Laboratory results as given in the supplement of paper PMC3724861.
The sample as a whole holds a higher share of hits than the screen did. The true hit rate is not given.

These sequences were tested on T1, Caupolican (Caup) homeodomain DNA-binding domain (assay: PBM E-score (8-mer, recovered from the published 9-mer minima) (E-score (dimensionless, -0.5 to 0.5)); Drosophila protein; higher = stronger relative binding preference, active = 0.31 or more).
T1 sequence: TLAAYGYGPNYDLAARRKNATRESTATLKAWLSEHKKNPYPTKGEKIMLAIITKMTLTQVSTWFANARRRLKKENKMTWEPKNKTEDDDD
Description: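 Protein binding microarray (PBM): in vitro transcribed/translated Caupolican (Caup) homeodomain DNA-binding domain (residues 214-303) applied at 100 nM to a universal 8-mer PBM array (Agilent AMADID 015681). The 8-mer enrichment score (E-score, range -0.5 to 0.5) was computed, and each 9-mer score is the minimum E-score of its two constituent 8-mers. The E-score is the same for a 9-mer and its reverse complement; 0.31 is the stated binding threshold.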

Sequence | PBM E-score
GGATATCA | 0.0642 (inactive)
AATACAAA | 0.284 (inactive)
CACTTGGA | 0.0572 (inactive)
ATAGTACA | 0.343 (active)
CATGACAC | 0.363 (active)
TAGTAACA | ≥ 0.316 (active)
GATGTAGC | 0.166 (inactive)
GTTGTAGA | 0.291 (inactive)
ACACATAT | 0.323 (active)
GCCACGTA | -0.0264 (inactive)
GGGCGCAA | -0.179 (inactive)
ATGTACTG | 0.339 (active)
CCCATAAC | 0.0433 (inactive)
GGACATCA | 0.234 (inactive)
ACAAGGAT | 0.315 (active)
ATATGTAC | 0.387 (active)
ACTTGTTC | 0.33 (active)
CCTGTCAA | 0.172 (inactive)
GCATGATA | 0.159 (inactive)
AGTGAATG | 0.0689 (inactive)
TGGGGGAA | -0.237 (inactive)
GATGTTAA | 0.28 (inactive)
CTTGTGTA | ≥ 0.341 (active)
CTATCTGA | 0.0431 (inactive)

Sequence | PBM E-score
AACAAACG | 0.114 (inactive)
TTTACAAA | 0.245 (inactive)
AAAATGTT | 0.249 (inactive)
GTGACCGA | -0.0686 (inactive)
ATCAGTAC | 0.201 (inactive)
ACACGGAT | 0.339 (active)
GGTGTTAA | 0.18 (inactive)
ACAACACG | 0.387 (active)
ATCATGCA | 0.103 (inactive)
ATGACACA | 0.259 (inactive)
ATGTCGTA | 0.337 (active)
AAAGAAGC | -0.0635 (inactive)
AACAACAG | 0.243 (inactive)
ATAGCTCG | -0.0531 (inactive)
AGTTAACA | 0.265 (inactive)
GCCATGAC | -0.0484 (inactive)
CAACGTGA | 0.0867 (inactive)
AGATCGCC | -0.108 (inactive)
ACATGAGT | 0.305 (inactive)
CGTACTGC | -0.0592 (inactive)
AATACAAT | 0.226 (inactive)
AATGTATA | 0.271 (inactive)
AGACAACC | 0.201 (inactive)
AAGTACCA | 0.195 (inactive)

Sequence | PBM E-score
CGTACAGA | 0.142 (inactive)
CCATATAA | 0.0843 (inactive)
TACAAGGA | 0.352 (active)
GGGTGTGA | -0.0838 (inactive)
AATGTACG | 0.153 (inactive)
GATTTGCA | 0.0416 (inactive)
GAATAGCC | -0.146 (inactive)
AATGTCAC | 0.303 (inactive)
AGTTGGGC | -0.15 (inactive)
CTGTTGAC | 0.137 (inactive)
ACTTGTGC | 0.0346 (inactive)
AATATACA | 0.322 (active)
AGATACAA | 0.296 (inactive)
ACACCAGT | 0.101 (inactive)
ATTAGTAG | 0.212 (inactive)
ACATAAAA | 0.221 (inactive)
GCCATGGA | -0.137 (inactive)
ATAAACAA | 0.254 (inactive)
ACCGTGTA | 0.359 (active)
CCATGGAC | -0.0492 (inactive)
TGTAGTAA | 0.376 (active)
GGCATGGA | -0.0635 (inactive)
CGGGACTC | -0.204 (inactive)
CAATGTAA | 0.312 (active)

Sequence | PBM E-score
AATGTTGG | 0.115 (inactive)
CGACGGAC | 0.00364 (inactive)
AACACTAA | 0.166 (inactive)
AACATGCG | 0.356 (active)
GACTAGGC | -0.0927 (inactive)
ATGAGTTC | 0.0362 (inactive)
ACAACAGG | 0.192 (inactive)
GTAACAAC | 0.341 (active)
CACTTGTC | 0.271 (inactive)
GCGACAGA | 0.0849 (inactive)
GTACAGAA | 0.136 (inactive)
AGTACCAG | 0.0977 (inactive)
AACACATG | 0.313 (active)
AACACGTG | ≥ 0.351 (active)
AGGTAACC | -0.0119 (inactive)
CCGCTACA | 0.0971 (inactive)
CCCCTTGA | -0.156 (inactive)
ATGATGGA | 0.0619 (inactive)
TGTACACA | 0.407 (active)
CGGAGTAG | -0.0319 (inactive)
CGATATAC | 0.0606 (inactive)
GGACCCAC | -0.208 (inactive)
ATTATTAA | 0.191 (inactive)
AGTAACAA | 0.266 (inactive)

Sequence | PBM E-score
CAAAGCGC | -0.207 (inactive)
AATGTCTA | 0.242 (inactive)
GGGATTAC | 0.0873 (inactive)
TACATAAA | 0.329 (active)
AACAAACT | 0.23 (inactive)
GCATGGTA | 0.166 (inactive)
ACGTAGCT | 0.0358 (inactive)
GTTGGATA | 0.0774 (inactive)
ACACATGT | 0.372 (active)
CACTCTGA | 0.0251 (inactive)
AGCGAGCG | -0.0955 (inactive)
CCGCGTTA | -0.054 (inactive)
ACTGAGCA | 0.0738 (inactive)
ACCGTCCT | -0.0635 (inactive)
ACAAGTAT | 0.314 (active)
CTCGTGTC | 0.26 (inactive)
GGAGGGAA | -0.186 (inactive)
CCACATGA | 0.124 (inactive)
AAAGAGTA | 0.0035 (inactive)
CTAACATA | 0.28 (inactive)
ATATGTGA | 0.25 (inactive)
ATTGCGGC | -0.0444 (inactive)
AGTACATA | 0.381 (active)
CACATTAC | 0.141 (inactive)

Sequence | PBM E-score
GTTTACAA | 0.343 (active)
TGACAAAA | 0.186 (inactive)
AGTGTCAC | 0.13 (inactive)
ACAAACAG | 0.258 (inactive)
CTATGTGC | 0.0747 (inactive)
AGGTACTG | 0.0558 (inactive)
CAAAACGG | 0.016 (inactive)
CCATGTGC | -0.0035 (inactive)
ATCATGCC | 0.0227 (inactive)
GTTTGTTA | 0.225 (inactive)
CGAGTGAA | -0.00479 (inactive)
AGCTATAG | -0.0145 (inactive)
CGCGGAGA | -0.112 (inactive)
CGACATGC | 0.386 (active)
AACACTAC | 0.222 (inactive)
TGCAGTAA | 0.0534 (inactive)
AGAAGAGG | -0.176 (inactive)
GCAAGACA | 0.0548 (inactive)
CTGATTAC | 0.231 (inactive)
AACAAGGT | 0.293 (inactive)
CTTGTCTA | 0.281 (inactive)
AACAAGTG | 0.334 (active)
CAGGGCTA | -0.125 (inactive)
CTTATTAC | 0.0885 (inactive)

Sequence | PBM E-score
CGACAAGA | 0.317 (active)
GTTACAGA | 0.172 (inactive)
AAACATGT | 0.443 (active)
AATTCGTC | 0.0479 (inactive)
ACATGAAC | 0.372 (active)
AGGTCTCA | -0.08 (inactive)
CGGTGTGA | 0.0901 (inactive)
CGGTGTCA | 0.193 (inactive)
GAACAATA | 0.166 (inactive)
GCGGTCTA | -0.0746 (inactive)
GCGTTATA | -0.0159 (inactive)
ACTCCGAG | -0.0336 (inactive)
TCGTGTAA | 0.363 (active)
AATTTTCT | 0.0254 (inactive)
ATTTACAG | 0.137 (inactive)
ATTAAACA | 0.271 (inactive)
AACATGCT | 0.376 (active)
ATCATGTA | ≥ 0.435 (active)
AAAGTCGT | 0.0643 (inactive)
ACATGGAT | 0.374 (active)
ATTGTTTC | 0.143 (inactive)
TATACAGA | 0.217 (inactive)
CTCATGTC | 0.306 (inactive)
CCGTGTAA | 0.35 (active)

Sequence | PBM E-score
AATTTACA | 0.328 (active)
ATCATAAT | 0.167 (inactive)
GATGTAAC | 0.306 (inactive)
TCATGAGA | 0.0179 (inactive)
ACGAACCT | -0.0743 (inactive)
ATTATCAG | 0.0887 (inactive)
CACACGAC | 0.0592 (inactive)
ATTAGTGC | 0.105 (inactive)
CTCATAAG | 0.0492 (inactive)
ACCGCACA | -0.00685 (inactive)
GACGTGGA | -0.0891 (inactive)
AGGCAAGC | -0.0636 (inactive)
ACGATTTG | 0.11 (inactive)
CACATCAA | 0.0655 (inactive)
GACATAAC | 0.325 (active)
ATCTGATG | 0.072 (inactive)
CTGTACTA | 0.156 (inactive)
GATGTACC | 0.366 (active)
ACGTCGAG | -0.0187 (inactive)
GCATTTAA | 0.11 (inactive)
CTAACGGA | -0.0298 (inactive)
CATTTCAG | 0.00691 (inactive)
GCATGTCA | 0.44 (active)
GTATGTCA | 0.345 (active)

Sequence | PBM E-score
ACAGCAAT | 0.163 (inactive)
AACACGTC | 0.299 (inactive)
TACATCAA | 0.331 (active)
ACCTGTCT | 0.144 (inactive)
AGAACACT | 0.108 (inactive)
AATGTTAG | 0.253 (inactive)
CAGGTCGG | -0.0619 (inactive)
AACAAGTA | 0.33 (active)
ATGTATAC | 0.356 (active)
GCCCCTCA | -0.223 (inactive)
TTGTAAAA | 0.275 (inactive)
ATATGTCG | 0.302 (inactive)
ACAGTACG | 0.0926 (inactive)
AACACATC | 0.202 (inactive)
CCAGTCAG | -0.104 (inactive)
CATTCCCA | -0.01 (inactive)
TATGTACA | 0.427 (active)
TAAGTAGA | 0.11 (inactive)
CATCCCAC | -0.133 (inactive)
GCTGGTAC | 0.0272 (inactive)
AGGCAATA | 0.0132 (inactive)
ATATTACG | 0.16 (inactive)
CACACGGG | -0.0095 (inactive)
ATTTTCCC | -0.00887 (inactive)

Sequence | PBM E-score
CAGTTTCG | -0.0432 (inactive)
CGAAGTCC | -0.149 (inactive)
AAATGTAC | 0.279 (inactive)
CTGCCGTC | -0.128 (inactive)
ATGTATGG | 0.157 (inactive)
ACCCAACT | -0.0182 (inactive)
AAGCGGAT | -0.113 (inactive)
GAATAGTC | -0.00141 (inactive)
TGTTACAA | 0.42 (active)
CCCCATGC | -0.233 (inactive)
CTTAACAC | 0.226 (inactive)
CTATTAGC | 0.0355 (inactive)
ACATCAAT | 0.316 (active)
ACGTGGTA | 0.132 (inactive)
CAATGTAG | 0.182 (inactive)
AAATGTTG | 0.201 (inactive)
AACATCAC | 0.267 (inactive)
AGTACAGC | 0.167 (inactive)
CTAGAAAA | 0.0157 (inactive)
CCGTGTCA | 0.278 (inactive)
ACCTTAAA | -0.0366 (inactive)
